HP1b binding inh – HP1-beta chromodomain-methylated histone interaction inhibition; AlphaScreen HP1-beta / biotin-H3K9me3 peptide binding; Potency, µM (series often up to 114 µM), actives largely listed as inhibitors; 390,000 tested, 0.56% active; note: nearly all actives have a fitted effect of over 70% in size
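Compound inhibition of the preformed complex between 50 nM HP1-beta and 50 nM biotinylated H3K9me3 peptide was read by AlphaScreen. Buffer was PBS pH 7.4 with 0.01% Tween-20. Incubations ran 30 min at room temperature, with 10 ug/mL donor/acceptor beads.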
JMJD2A Tudor – blocks the human JMJD2A Tudor domain; O75164; AlphaScreen JMJD2A-Tudor / H3K4me3 peptide binding; Potency, µM (highest dose often 114 µM), actives largely listed as inhibitors; 390,000 tested, 4.4% active; note: nearly all actives have a fitted effect of over 50% in size
Target sequence (O75164 whole entry, looked up, the tested form may be a part): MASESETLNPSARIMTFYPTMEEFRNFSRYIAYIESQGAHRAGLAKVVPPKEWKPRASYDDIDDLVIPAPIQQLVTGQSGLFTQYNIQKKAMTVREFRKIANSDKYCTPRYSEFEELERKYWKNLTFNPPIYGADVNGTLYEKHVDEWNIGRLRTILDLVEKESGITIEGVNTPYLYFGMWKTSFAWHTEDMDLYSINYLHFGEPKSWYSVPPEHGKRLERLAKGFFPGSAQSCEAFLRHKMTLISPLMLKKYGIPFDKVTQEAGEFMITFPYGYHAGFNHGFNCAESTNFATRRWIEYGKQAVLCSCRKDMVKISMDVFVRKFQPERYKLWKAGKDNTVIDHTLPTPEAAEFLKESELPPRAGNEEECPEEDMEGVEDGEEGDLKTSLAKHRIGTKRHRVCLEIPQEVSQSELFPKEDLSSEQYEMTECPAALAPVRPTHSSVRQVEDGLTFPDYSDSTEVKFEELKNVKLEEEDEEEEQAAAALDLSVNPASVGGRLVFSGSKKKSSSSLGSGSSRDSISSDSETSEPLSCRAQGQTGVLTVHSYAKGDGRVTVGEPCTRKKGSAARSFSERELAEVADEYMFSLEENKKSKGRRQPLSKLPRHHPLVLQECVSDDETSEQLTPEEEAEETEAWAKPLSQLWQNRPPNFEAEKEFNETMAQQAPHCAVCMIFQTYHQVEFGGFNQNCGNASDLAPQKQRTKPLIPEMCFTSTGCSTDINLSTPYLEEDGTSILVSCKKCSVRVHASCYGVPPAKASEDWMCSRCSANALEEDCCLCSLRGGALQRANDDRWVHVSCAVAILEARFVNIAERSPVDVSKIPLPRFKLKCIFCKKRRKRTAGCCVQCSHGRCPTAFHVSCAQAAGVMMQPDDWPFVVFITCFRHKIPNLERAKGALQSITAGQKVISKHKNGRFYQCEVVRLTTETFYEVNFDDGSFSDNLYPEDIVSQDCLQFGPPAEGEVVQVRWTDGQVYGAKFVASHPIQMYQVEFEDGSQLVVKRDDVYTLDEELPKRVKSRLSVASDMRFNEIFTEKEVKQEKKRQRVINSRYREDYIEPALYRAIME
BAZ2B block – BAZ2B (human) inhibition. Q9UIF8. AlphaScreen BAZ2B-H3K14Ac peptide displacement. Potency, µM (doses to about 114 µM), hits mostly inhibitors. 360,000 tested, 4.4% active; note: nearly all actives have a fitted effect of over 60% in size
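AlphaScreen displacement: compounds (up to 110uM) incubated 30 min at room temperature with a preformed 50 nM BAZ2B/50 nM biotinylated H3K14Ac peptide complex in PBS pH 7.4 with Tween-20. Donor and acceptor beads at 10 ug/mL final added, 20 min light-protected before reading.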
Sfp inh – Sfp phosphopantetheinyl transferase inhibition; Q9F4F7; Biochemical Sfp PPTase activity, qHTS; Potency, µM, most hits filed as inhibitors; 310,000 tested, 3.5% active; AID 1490;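 note: the enzyme is Sfp with the accession as filed and its product quenches rhodamine fluorescence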
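Buffer: 50 mM Hepes-Na pH 7.6, 10 mM MgCl2, 0.01% Nonidet P-40, 0.01% BSA. Enzyme 15 nM, pre-exposed to compound 15 min; substrates then added and fluorescence change tracked over 30 min.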
G9a block – inhibitors of human histone lysine methyltransferase G9a; G9a H3K9 monomethylation, AlphaScreen, 2 h; Potency, µM (doses to about 102 µM), usual class: inhibitors; 350,000 tested, 8.8% active; AID 504332; note: nearly all actives have a fitted effect of over 75% in size
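Step 1: enzyme (final 20 nM) with compound, 15 min RT. Step 2: substrate peptide 500 nM and SAM 20 uM, 2 h RT. Step 3: anti-H3K9me1 antibody and AlphaScreen beads, 10 min, then plate read.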
L3MBTL1 block – inhibitors of human L3MBTL1. 230,000 tested, 0.66% active. Potency, µM (titrated, usually from 57.1 µM), usual class: inhibitors. Q9Y468. AID 485360. AlphaScreen L3MBTL1–H3K9me1 peptide binding; note: nearly all actives have a fitted effect of over 60% in size
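Displacement of a biotinylated histone H3(1-15) peptide monomethylated at Lys9 (75 nM) from L3MBTL1 (50 nM) was measured by AlphaScreen after a 30 min room-temperature compound incubation; cefsulodin titration served as intraplate control.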
Of the large screens only hits and unclear results are named; the others gave an inactive call; ! = not confirmed by another sample. An excerpt weighted towards active compounds, which were near 12% of everything screened. Calls come from the whole dose curve; as a rule, active = well fitted curve in the direction sought with a large enough effect; inconclusive = small, poorly fitted or top-dose-only effect, or another doubt; inactive = no such curve, though single readings can be large; an effect the other way counts as inactive or inconclusive.

COc1cc([N+](=O)[O-])c(N2CCOCC2)c([N+](=O)[O-])c1OC	BAZ2B block inconclusive, G9a block inconclusive
CCO/C=C1/C(=O)N(C(C)=O)c2ccccc21	Sfp inh inconclusive, G9a block 10µM
N#Cc1c(-c2cccnc2)c2c([nH]c1=S)CCCC2	HP1b binding inh inconclusive, JMJD2A Tudor 1.4µM, Sfp inh 28µM, G9a block 0.71µM
COc1ccc(N(CC(=O)NC2CCS(=O)(=O)C2)S(=O)(=O)c2ccc(Cl)c(Cl)c2)cc1 (configuration not stated)	G9a block 50µM (no result: Sfp inh)
CCCc1cc(C(N)=O)c(NC(=O)c2ccoc2C)s1	HP1b binding inh inconclusive, JMJD2A Tudor inconclusive, Sfp inh 13µM, G9a block inconclusive
CCOC(=O)CCCNC(=O)COC(=O)[C@@H]1CCCN1S(=O)(=O)c1ccc(Cl)cc1	G9a block 50.1µM
Cc1ccc(NC(=O)Cn2cnc3sc(C(=O)O)c(C)c3c2=O)cc1Cl	none (no result: Sfp inh, L3MBTL1 block)
CCN1CCSc2ccc(C(=O)NCc3ccccc3Br)cc21	BAZ2B block inconclusive
Cc1cccc(Nc2ncnc3c2cnn3Cc2ccccc2)c1	JMJD2A Tudor inconclusive, BAZ2B block inconclusive, G9a block 50µM
CCCn1c(=O)n(-c2ccccc2Cl)c(=O)c2sc3ccccc3c21	none (no result: Sfp inh, L3MBTL1 block)
Cc1cc(O)c(C=Nc2cccc(Cl)c2)c(=O)o1	G9a block inconclusive, L3MBTL1 block inconclusive
CCSc1ncc(Cl)c(C(=O)Nc2ccc(S(=O)(=O)Nc3nccc(C)n3)cc2)n1	G9a block inconclusive (no result: Sfp inh, L3MBTL1 block)
CC(=O)Nc1ccc(Nc2nc(-c3sc(C)nc3C)cs2)cc1	BAZ2B block inconclusive, G9a block inconclusive
O=c1cc(-c2ccccc2)[nH]c2ccc(F)cc12	G9a block 79µM!
CCN1CCN(C(c2ccccc2)c2sc3nc(C)nn3c2O)CC1 (configuration not stated)	none (no result: L3MBTL1 block)
CCOc1ccc2c(c1)c(=O)c(S(=O)(=O)c1ccc(CC)cc1)cn2Cc1cccc(Cl)c1	none (no result: Sfp inh, L3MBTL1 block)
COc1cc(/C=N/NC(=O)c2cccc(S(=O)(=O)N3CCOCC3)c2)cc(OC)c1O	G9a block 40µM
O=C(CC1C(=O)N(c2ccccc2)C(=O)N1Cc1ccc(F)cc1)Nc1cccc(F)c1 (configuration not stated)	G9a block inconclusive (no result: Sfp inh, L3MBTL1 block)
C/C=C\C(=O)Nc1cccc(C2=NOC3(C2)C[C@@H](C(N)=O)N(C(=O)c2ccccc2)C3)c1 (some centres not stated)	none (no result: L3MBTL1 block)
Cc1ccccc1Nc1c(-c2ccccn2)nc2c(C)cccn12	HP1b binding inh inconclusive, JMJD2A Tudor 40µM, BAZ2B block 14µM, G9a block 45µM (no result: L3MBTL1 block)
CC(/C=C/C=C(\C)C(=O)O[C@@H]1O[C@H](CO[C@@H]2O[C@H](CO)[C@@H](O)[C@H](O)[C@H]2O)[C@@H](O)[C@H](O)[C@H]1O)=C\C=C\C=C(C)\C=C\C=C(/C)C(=O)O[C@@H]1O[C@H](CO[C@@H]2O[C@H](CO)[C@@H](O)[C@H](O)[C@H]2O)[C@@H](O)[C@H](O)[C@H]1O	G9a block 18µM (no result: HP1b binding inh, JMJD2A Tudor, BAZ2B block, L3MBTL1 block)
N#Cc1c(NC(=O)Cn2nc(C(F)(F)F)c3c2CCCC3)sc2c1CCC2	HP1b binding inh 32µM, JMJD2A Tudor inconclusive, BAZ2B block 79µM, Sfp inh inconclusive, G9a block 2.8µM
COc1ccccc1-n1c(-c2cccnc2)n[nH]c1=S	JMJD2A Tudor 4.5µM, Sfp inh 50µM, G9a block 3.2µM
N#Cc1ccc(Oc2ccc(-c3nc4ccccc4nc3-c3ccccc3)cc2)cc1C#N	none
CCOc1ccc(C2/C(=C(\O)c3ccc4c(c3)OCCO4)C(=O)C(=O)N2Cc2cccnc2)cc1OCC (configuration not stated)	BAZ2B block 50µM (no result: G9a block, L3MBTL1 block)
O=C(CSc1nnc(-c2ccccc2)n1CC1CCCO1)N1CCCC1 (configuration not stated)	none
Brc1ccc(-c2ncc3ccccn23)cc1	BAZ2B block inconclusive, Sfp inh inconclusive, G9a block inconclusive (no result: L3MBTL1 block)
O=C(c1ccccc1F)N1CCN(CC2CC3C=CC2C3)CC1 (configuration not stated)	HP1b binding inh inconclusive, JMJD2A Tudor 4µM, BAZ2B block 56µM, G9a block inconclusive
COCc1c(C(=O)N(C)Cc2ccccc2N2CCCC2)oc2ccccc12	JMJD2A Tudor 44.7µM, BAZ2B block inconclusive, G9a block 50.1µM (no result: Sfp inh)
COc1ccc(N2C(=O)C3C(C2=O)C(C(=O)c2ccc(Cl)cc2)N2CCCC32)cc1 (configuration not stated)	HP1b binding inh inconclusive, JMJD2A Tudor inconclusive, BAZ2B block inconclusive, Sfp inh 28µM, G9a block inconclusive
Cc1ccc(OCc2nc(-c3ccc(C(=O)NCCc4ccc(Cl)cc4)cc3)oc2C)cc1	none (no result: Sfp inh, L3MBTL1 block)

Screening data from PubChem BioAssay.
